{"source": "PubChem BioAssay (NCATS)", "key": {"[1]": {"test": "Confirmation and Secondary Assay for Modulators of Hemoglobin Beta Chain Splicing at IVS2 654 locus (AID 910);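 further: per-well total GFP intensity by laser scanning cytometry after 2-day treatment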", "procedure,_shortened": "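HeLa cells stably carrying EGFP interrupted by mutant beta-globin IVS2-654 intron (CMV-driven) were treated with compound for 2 days at 37C; corrected splicing was scored as total peak GFP intensity per well (488 nm excitation, 500-520 nm emission).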"}, "[2]": {"test": "Confirmation and Secondary Assay for Modulators of Hemoglobin Beta Chain Splicing at IVS2 705 locus (AID 930); further: series mostly up to about 46 µM", "procedure,_shortened": "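HeLa EGFP-705 reporter; 500 cells/well, o/n 37C 5% CO2; cpd 2 d; 488 ex/500-520 em laser scan; total peak GFP intensity/well. Ref: 500 nM […] antisense PNA.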"}, "[3]": {"target": "Cytochrome P450 2C19 (Homo sapiens) (UniProt P33261)", "sequence (P33261 whole entry, looked up)": "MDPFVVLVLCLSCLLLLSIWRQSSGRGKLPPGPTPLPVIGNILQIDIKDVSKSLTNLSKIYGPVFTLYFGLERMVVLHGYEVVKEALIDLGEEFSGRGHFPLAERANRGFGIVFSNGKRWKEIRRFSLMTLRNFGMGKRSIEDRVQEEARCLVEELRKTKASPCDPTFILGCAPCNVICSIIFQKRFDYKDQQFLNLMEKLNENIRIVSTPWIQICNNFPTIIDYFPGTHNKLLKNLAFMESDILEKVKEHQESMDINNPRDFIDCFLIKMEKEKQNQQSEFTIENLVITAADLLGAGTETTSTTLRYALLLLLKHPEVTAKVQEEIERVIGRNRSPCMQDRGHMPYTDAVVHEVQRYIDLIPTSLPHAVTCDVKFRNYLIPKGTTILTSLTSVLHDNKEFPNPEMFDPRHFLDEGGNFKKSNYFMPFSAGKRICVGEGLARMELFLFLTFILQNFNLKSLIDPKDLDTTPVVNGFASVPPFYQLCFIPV", "test": "qHTS Assay for Inhibitors and Substrates of Cytochrome P450 2C19 (AID 899); further: nearly all actives have a fitted effect of over 60% in size; further: potency means the concentration at half of the fitted maximal effect", "procedure,_shortened": "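In 50mM KPO4, the reaction held 5nM enzyme and KM-level (10uM) Luciferin-H EGE; it ran 60 min at 37C after NADPH regeneration and a 10 min compound preincubation. Luminescence values were scaled to 57uM ketoconazole as complete inhibition.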"}, "[4]": {"test": "qHTS Assay for Identification of Small Molecule Agonists for Hypoxia Response Element Signaling Pathway (AID 914; active means well fitted activation curve with a large enough effect in the signal ratio, with a control signal flat, not every such curve was filed as active; the % refers to the signal ratio)", "settings": "ME-180 HRE-bla reporter, beta-lactamase ratio, CoCl2, 17 h; active compounds read high", "procedure,_shortened": "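Read-out: CCF4 FRET ratio of 460nm to 530nm emission (excitation 405nm) after 2.5 hours at room temperature, taken from HRE-bla ME-180 cells that had been exposed to compound and EC50 CoCl2 for 17 hours.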"}}, "note": "Records with an inconclusive call do not appear. A call without a number means that no potency is given here. The source made the active and inactive calls. Unless noted, the call rests on the fitted dose curve; in most records, active means well fitted curve in the direction sought with a large enough effect; inconclusive means small, poorly fitted or top-dose-only effect, or another doubt; inactive means no such curve, though single readings can be large; an effect the other way counts as inactive or inconclusive."}
{"smiles": "CCOC(=O)C1=C[C@@]2(CC)CCCN3CCc4c(n1c1ccccc41)C32", "note": "(stereo partly drawn)", "values": [{"measurement": "outcome", "setting": "[1]", "value": "inactive"}, {"measurement": "outcome", "setting": "[2]", "value": "inactive"}]}
{"smiles": "CO/N=C\\[C@@H](NS(=O)(=O)c1ccc(C)cc1)[C@H](C)/C=C\\CC(=O)OC", "values": [{"measurement": "Potency", "setting": "[3]", "value": "3.16 µM (active)"}]}
{"smiles": "CC(C)(C)N1C(=O)[C@H]2[C@@H]3[C@H](O)[C@H](O)CC(=O)[C@H]3CC[C@H]2C1=O", "values": [{"measurement": "Potency", "setting": "[3]", "value": "inactive"}]}
{"smiles": "CO[C@@H]1COC(=O)[C@H]2CCCN2C(=O)C/C=C\\[C@@H](C)[C@H](OC)COC(=O)[C@H]2CCCN2C(=O)C/C=C\\[C@H]1C", "values": [{"measurement": "Potency", "setting": "[3]", "value": "inactive"}]}
{"smiles": "C[C@@H]1/C=C\\CC(=O)OC[C@H](C)C(=O)N[C@@H](C)C(=O)OC1", "values": [{"measurement": "Potency", "setting": "[3]", "value": "inactive"}, {"measurement": "activation", "setting": "[4]", "value": "0.738% (inactive)"}]}
{"smiles": "CC(=O)N1CCN(c2ccc(OCC3CO[C@@](Cn4ccnc4)(c4ccc(Cl)cc4Cl)O3)cc2)CC1", "note": "(stereo partly drawn)", "values": [{"measurement": "outcome", "setting": "[1]", "value": "inactive"}, {"measurement": "outcome", "setting": "[2]", "value": "inactive"}]}
{"smiles": "CC(=O)[C@]1(O)CCC2C3CC(C)C4=CC(=O)C=CC4(C)[C@@]3(F)C(O)C[C@]21C", "note": "(stereo partly drawn)", "values": [{"measurement": "outcome", "setting": "[1]", "value": "inactive"}, {"measurement": "outcome", "setting": "[2]", "value": "inactive"}]}
{"smiles": "Cc1ccc(S(=O)(=O)N[C@H]2COC(=O)C/C=C\\[C@@H](C)[C@H](NS(=O)(=O)c3ccc(C)cc3)COC(=O)[C@H](C)NC(=O)C/C=C\\[C@H]2C)cc1", "values": [{"measurement": "Potency", "setting": "[3]", "value": "inactive"}, {"measurement": "activation", "setting": "[4]", "value": "3.42% (inactive)"}]}
{"smiles": "CO[C@@H]1COC(=O)[C@H](C)NC(=O)C/C=C\\[C@@H](C)[C@@H](NS(=O)(=O)c2ccc(C)cc2)COC(=O)C/C=C\\[C@@H]1C", "values": [{"measurement": "Potency", "setting": "[3]", "value": "inactive"}]}
{"smiles": "CC1(C)C(=O)C=C[C@]2(C)C1CC(=O)[C@]1(C)C2CC[C@@]2(C)C(c3ccoc3)OC(=O)C3O[C@@]321", "note": "(stereo partly drawn)", "values": [{"measurement": "outcome", "setting": "[1]", "value": "inactive"}, {"measurement": "outcome", "setting": "[2]", "value": "inactive"}]}
{"smiles": "CC1CC[C@@]2(C(=O)O)CC[C@]3(C)C(=CCC4[C@@]5(C)CCC(O)C(C)(C)C5CC[C@@]43C)C2C1C", "note": "(stereo partly drawn)", "values": [{"measurement": "outcome", "setting": "[1]", "value": "inactive"}, {"measurement": "outcome", "setting": "[2]", "value": "inactive"}]}
